# Test results published in PubChem BioAssay AID449762 (Southern Research Specialized Biocontainment Screening …, 2010).
# Hit rate of the full screen: of about 330,000 compounds, about 1,900 (0.58%) were called active. Not shown: some 4% with an inconclusive outcome. No stated cut-off is given here; in the data, inconclusive means inhibition above about 70% without an active follow-up result; inactive means below that. The list is a sample of the results. Potency and affinity values are given separately.
# Test: M. tuberculosis growth inhibition, HTS (AID 449762);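 further: bacterial growth assessed after seven days of incubation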
# Conditions: M. tuberculosis H37Rv growth inhibition, 7H9 media; at 25 µM; hits give high values
row,Compound,inhibition
1,CNC(=S)NC1CC2CCCC(C1)N2Cc1ccc(C)cc1 (configuration not stated),-9.32% (inactive)
2,CNC(=S)NC1CC2CCC(C1)N2Cc1ccccc1 (configuration not stated),-6.1% (inactive)
3,CCNC(=S)NC1CC2CCCC(C1)N2Cc1ccc(C)cc1 (configuration not stated),-6.09% (inactive)
4,CCc1ccc(NC(=S)NC2CC3CCCC(C2)N3Cc2ccccc2)cc1 (configuration not stated),9.67% (inactive)
5,C/C(N)=C(/C#N)C(=O)COC(=O)CCSc1ccccc1Cl,-0.73% (inactive)
6,O=C(Nc1ccc(Br)cc1Br)c1cccc2c1C(=O)N(C1CCCCC1)C2,10.8% (inactive)
7,CC(C)C[C@H](NC(=O)CCCn1nnc2ccccc2c1=O)C(=O)O,7.06% (inactive)
8,Cc1cc(C)c2c(CC(=O)NNC(=O)c3ccccc3)coc2c1,-11.5% (inactive)
9,COc1ccc(N=Nc2ccc3ccccc3c2)c(O)c1,53.5% (inactive)
10,COc1cc(N=Nc2ccccc2C(=O)O)ccc1O,5.29% (inactive)
11,Cc1ccnc(NC(=O)c2cc3ccccc3oc2=O)c1,45.2% (inactive)
12,O=C(Nc1ccccn1)c1cc2ccccc2o1,3.67% (inactive)
13,O=C(CN1C(=O)NC2(CCCc3ccccc32)C1=O)NCCc1ccc(F)cc1 (configuration not stated),1.6% (inactive)
14,O=C(CSc1ccccc1)N1CCN(c2ccc(F)cc2)CC1,-5.77% (inactive)
15,COc1cccc(/C=C/C(=O)OCC(=O)Nc2ccc(N3CCOCC3)cc2)c1OC,-2.5% (inactive)
16,CC(C)OC(=O)CSc1nnc(CNc2nc(-c3ccccc3)cs2)n1C,0.34% (inactive)
17,COC(=O)CSc1nnc(CNc2nc(-c3ccccc3)cs2)n1C,-7.67% (inactive)
18,COC(=O)[C@H](CC(C)C)NS(=O)(=O)N[C@@H](CC(C)C)C(=O)OC,-8.61% (inactive)
19,CC1(C)Cc2c(sc(NC(=O)C(=O)N3CCCC3)c2C(=O)O)CO1,1.82% (inactive)
20,COC(=O)c1c(NC(=O)C(=O)N2CCCCC2)sc2c1CC(C)(C)OC2,5.56% (inactive)
21,COc1ccc2ccc3c(c2c1)N=CC1(O3)N(C)c2ccccc2C1(C)C (configuration not stated),-4.4% (inactive)
22,COc1ccc(N2CCN(C(=O)COCC(=O)O)CC2)cc1,-6.23% (inactive)
23,COc1ccc(C(=O)NCCS(=O)(=O)N2CCN(C(=O)c3ccco3)CC2)cc1,-5.88% (inactive)
24,O=C(CSc1n[nH]c(=O)[nH]c1=O)c1ccccc1,51.6% (inactive)
25,COc1ccc(C(=O)CSc2n[nH]c(=O)[nH]c2=O)cc1,-1.42% (inactive)
26,COc1ccc(NC(=S)NC2CCCCC2)c(OC)c1,4.99% (inactive)
27,CCOc1ccccc1C(=O)N1CCN=C1SCc1cccnc1,10.2% (inactive)
